Shown are actives, neighbours in structure and some others; about 4.7% of the full set was active somewhere.
GDH-TPI counter: GDH-TPI coupling enzyme inhibitors, primary screen, artefact control for M. tuberculosis FBA inhibitor project, biochemical, absorbance, full deck | inhibition, % at 4.8 µM | GDH-TPI coupled enzyme counterscreen, NADH absorbance | 1.2% of 360,000 active | AID 588335, 2011;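 also: 0% = DMSO wells and 100% = wells lacking the enzyme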
CCHFV vOTU inh: CCHFV vOTU protease inhibitors, primary screen, biochemical, Pep-AMC substrate, fluorescence; inhibition, % at 11.5 µM; 0.55% of 370,000 active; also: 0% = vehicle wells with enzyme and 100% = no enzyme wells
VHR inh abs: VHR1 phosphatase inhibitors, primary screen, biochemical, absorbance, uHTS. Dual specificity protein phosphatase 3 (Homo sapiens), P51452. recombinant VHR phosphatase, pNPP absorbance. inhibition, % at 13.3 µM. 0.52% of 290,000 active. AID 1654, 2009; in the data active = inhibition above about 50%
RecA intein inh: Mtb RecA intein splicing inhibitors, primary screen, biochemical, fluorescence, HTS | 0.75% of 290,000 active | cell-free RecA intein splicing | inhibition, % (concentration not given with the values) | Protein RecA (Mycobacterium tuberculosis (strain ATCC 25618 / H37Rv)), P9WHJ3 | AID 2221, 2009; in the data active = inhibition above about 30%;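 also: 0% = vehicle wells and 100% = reference inhibitor control wells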
SARS 3CLpro inh: SARS-CoV 3CLpro protease inhibitors, primary screen, biochemical, quenched FRET; inhibition, % at 6 µM; 0.14% of 290,000 active; Replicase polyprotein 1ab (Severe acute respiratory syndrome coronavirus), P0C6X7; recombinant SARS-CoV 3CLpro, quenched FRET peptide cleavage; in the data active = inhibition above about 12%
Mtb FBA inh: Mtb FBA enzyme inhibitors, primary screen, biochemical, fluorescence, strain H37Rv. Fructose-bisphosphate aldolase (Mycobacterium tuberculosis (strain ATCC 25618 / H37Rv)), …. purified M. tuberculosis FBA, fluorescence read-out. inhibition, % at 1 µM. 2.3% of 360,000 active. AID 588726, 2011; in the data active = inhibition above about 27%;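 also: 0% = vehicle and 100% = reference inhibitor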
* hit, by the source's call; i = inactive; . = not tested or not shown; + = active, no number. Rule as the data show it, unless noted: active = inhibition above about 30%; inactive = the rest.

SMILES | GDH-TPI counter | CCHFV vOTU inh | VHR inh abs | RecA intein inh | SARS 3CLpro inh | Mtb FBA inh
O=C1c2ccccc2C(=O)N1CCSc1ccccc1 | 2 | . | 55* | 4 | 2 | 1
CC(=O)c1ccc(N2CCN(S(=O)(=O)c3cn(C)cn3)CC2)cc1 | 37* | 14 | 24 | -1 | 1 | 3
C=CCn1c(SCC(=O)O)nnc1-c1ccco1 | . | 2 | . | . | . | .
CC1CC(C)CN(C(=O)COC(=O)c2nccnc2N)C1 (stereo unspecified) | 1 | -153 | . | . | . | 180*
CC(=NN1CCN(c2ccccn2)CC1)c1ccccc1O | . | -3 | . | . | . | .
O=C1CCCC2=C1C1(CCCCC1)N=C(Nc1nc3ccccc3o1)N2 | 51* | -18 | -9 | -1 | 2 | -6
C=CCn1c(O)c(C=Nc2ccc(OC)cc2C)c(=O)[nH]c1=O | 43* | -2 | 12 | -12 | 5 | 0
CCOC(=O)C1=C(Cc2ccc(F)cc2)C(=O)c2ccccc2C1=O | 2 | 71* | 20 | 8 | -2 | -1
COc1cccc(CN(C)Cc2cc(=O)oc3cc(O)c(Cl)cc23)c1 | 9 | -103 | 22 | i | -5 | 164*
CC(=O)c1cccc(CN2CCC(CO)(CCCc3ccccc3)CC2)c1 | 11 | -3 | 9 | 0 | 4 | 139*
C=CCNc1ccc2c(c1)OC[C@H](Cc1ccccc1)NS2(=O)=O | . | 11 | . | . | . | .
COc1ccc2c3c(c(=O)oc2c1OCC(=O)O)CCCC3 | 1 | -28 | 2 | 2 | -1 | 24
CCN1C(=O)CSc2ccc(C(=O)NCc3ccc(OC)cc3)cc21 | -12 | -9 | 24 | 1 | -6 | -4
CC(C)(C)c1cc(C(=O)CCN2CCOCC2)cc(C(C)(C)C)c1O | 7 | 9 | 40 | 30* | -1 | -1
CCN(CC)CCNC(=O)C1(O)c2cc(Br)ccc2NC(=O)N1c1ccccc1 (stereo unspecified) | 5 | 8 | . | 2 | -3 | 0
CCOC(=O)c1cnn2c(C(F)(F)F)cc(-c3cn(C)nc3C)nc12 | 21 | -27 | 6 | -6 | -6 | 72*
O=C(Cc1ccc(Cl)cc1Cl)NCc1cccnc1 | 2 | 9 | 2 | 1 | 4 | 1
Cn1c(SCC(=O)NNC(=O)c2ccccc2)nnc1C1CC1 | -1 | -10 | 36 | -1 | -1 | -3
CCOc1cc(-c2cc(-c3ccccc3)nc(N)c2C#N)ccc1O | 0 | 5 | 23 | 5 | 1 | 4
CCOC(=O)c1cc2c(=O)n3ccccc3nc2n(CC(C)C)c1=NC(=O)c1ccco1 | 9 | -77 | 1 | -349 | -1 | 135*
CC(C)(C)CC(C)(C)n1nnnc1N | 2 | 15 | . | . | . | 5
COc1ccc(/C=N/NC(=O)c2cccnc2)c2ccccc12 | 36* | -6 | 4 | 0 | 6 | 3
O=C(Nc1cc(Cl)cc(Cl)c1)c1coc(=O)c(Br)c1 | 32* | -52 | 20 | 0 | -2 | 137*
O=C(CN(C(=O)CCC(=O)Nc1ccccn1)c1cccc(F)c1)NCc1ccco1 | -12 | 11 | 28 | -1 | -7 | -3
COc1ccc(Cl)cc1NC(=O)c1sc2nc(C)nc(N3CCOCC3)c2c1C | -11 | 2 | 9 | 3 | -3 | -7
COC(=O)c1ccccc1-c1ccc(/C=N/Nc2nc(N3CCCC3)nc(N3CCCC3)n2)o1 | 61* | -9 | 4 | -3 | 6 | 23
O=C(OC12CCCN(C1)/C(=C/c1cccc(Cl)c1)C2)C1CCCCC1 (stereo unspecified) | . | 3 | . | . | . | .
O=C(NCc1ccc(F)cc1)C(c1ccco1)N(C(=O)c1csnn1)C1CC1 (stereo unspecified) | 0 | 5 | -5 | . | -4 | 0
COc1ccc(-c2nc3n(c2C)CCC3)cc1 | 3 | -2 | 22 | 0 | -1 | -2
